96 sequences from PMC4242493, “Sequence specificity incompletely defines the genome-wide occupancy of Myc” can be followed below.

The full ranking holds about 33,000 sequences; the median of “normalized occupancy” is about 0.075, and the highest 2% start at about 0.095. What follows is part of a selection rich in the highest values, with near analogues and random picks from the rest.

The target in the experiment is MaxL homodimer (Homo sapiens, UniProt P61244 1-160). Description: universal protein-binding microarray (PBM); PBS-based mixture, 10 nM His-tagged protein dimer, 2% milk, 200 ng/uL BSA, 50 ng/uL salmon testes DNA, 0.02% TX-100; detection with Alexa 488 anti-His antibody;; high values mean tight binding. The following applies: protein: recombinant; tags: C-terminal His-tag (pET21a); chain copies: 2; dsDNA, one strand shown. The method, boiled down: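 Arrays of the 'all 10-mer' universal design (Agilent 4 x 44 K) were exposed to 10 nM His-tagged protein dimer, stained with 10 ng/μL fluorophore-conjugated anti-His antibody and read on a GenePix 4400A to give a fluorescence intensity for each 8-mer. Binding occupancy is each intensity divided by the highest-ranked intensity.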
MaxL homodimer, sequence (P61244 whole entry): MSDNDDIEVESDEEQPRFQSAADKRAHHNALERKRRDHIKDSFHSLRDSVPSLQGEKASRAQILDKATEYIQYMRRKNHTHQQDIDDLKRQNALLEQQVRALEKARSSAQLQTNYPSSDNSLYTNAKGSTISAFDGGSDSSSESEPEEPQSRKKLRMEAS
Turning to CCACCATC, the binding signal is 0.0768 normalized occupancy. With AACACGTG, the binding signal was determined as 0.706 normalized occupancy. In the case of GACCACGC, the binding signal was determined as 0.129 normalized occupancy. Consider CAGGCTGA, for which the binding signal was found to be 0.0746 normalized occupancy. With CGACCCAC, the binding signal amounted to 0.0808 normalized occupancy.

As to AACATACG, the binding signal was 0.0835 normalized occupancy. With AACCCGTG, the binding signal amounted to 0.0816 normalized occupancy.

For the sequence CCACGCAA, the binding signal is 0.0865 normalized occupancy.

AAACGTAC: the binding signal was found to be 0.074 normalized occupancy.

ACACCACC: the binding signal worked out at 0.086 normalized occupancy. The result for CATGTCTC reads 0.0933 normalized occupancy; that for AGTAGTGG, 0.0787 normalized occupancy. On to AGTCGTAT, for which the binding signal was found to be 0.0756 normalized occupancy. Regarding AAAACGAG, the binding signal came to 0.0747 normalized occupancy. Turning to GCGTGGTA, the binding signal turned out to be 0.111 normalized occupancy. Take AAACACGA: the binding signal turned out to be 0.0848 normalized occupancy. The result for ATAGCATA reads 0.0872 normalized occupancy; that for AACGCATT, 0.0767 normalized occupancy. As to CCCATGGG, the binding signal is 0.0962 normalized occupancy. AACCACAC: the binding signal turned out to be 0.0854 normalized occupancy.

On to GATTTGAC, for which the binding signal amounted to 0.0751 normalized occupancy. For the sequence ATCACATA, the binding signal came out at 0.0859 normalized occupancy. The result for CATGCTTA reads 0.104 normalized occupancy.

For TACGTGAA, the binding signal turned out to be 0.0794 normalized occupancy. Turning to AGTGCACG, the binding signal was found to be 0.0853 normalized occupancy.

Take CAAACGTA: the binding signal came out at 0.0729 normalized occupancy. CACGTACC: the binding signal was determined as 0.0843 normalized occupancy. As for GGCGTGAA, the binding signal came out at 0.0776 normalized occupancy. On to GGAATCCC, for which the binding signal was found to be 0.0772 normalized occupancy. With GTTTCGCA the figure was 0.0757 normalized occupancy; with ACACACGG, 0.083 normalized occupancy; with CAACGTAG, 0.0762 normalized occupancy. The result for CTTGCGTA reads 0.0773 normalized occupancy. With ACTGTGAT the figure was 0.0734 normalized occupancy; with CATGAGGC, 0.109 normalized occupancy; with CTTAGCCA, 0.0761 normalized occupancy. With GACATTAC, the binding signal was found to be 0.0843 normalized occupancy. Take AGCATGGA: the binding signal came to 0.1 normalized occupancy. On to CGCGCGGA, for which the binding signal worked out at 0.0836 normalized occupancy. Turning to AACGTACT, the binding signal amounted to 0.0746 normalized occupancy. The result for ATGTGGGG reads 0.0878 normalized occupancy. In the case of ACCTCGAG, the binding signal was 0.0843 normalized occupancy. For ACCCCCCC, the binding signal turned out to be 0.0963 normalized occupancy. On to ACGTGATA, for which the binding signal stood at 0.11 normalized occupancy. The result for ATATGTGA reads 0.0878 normalized occupancy; that for CTCGCACC, 0.0733 normalized occupancy.

As for CATTGGCG, the binding signal is 0.0762 normalized occupancy. With CTACGCGC the figure was 0.0727 normalized occupancy; with CAGTAATA, 0.0775 normalized occupancy. In the case of ACATGGAC, the binding signal was 0.0847 normalized occupancy.

ATGCTATA: the binding signal amounted to 0.0889 normalized occupancy.

With CGACGTCA, the binding signal turned out to be 0.0748 normalized occupancy. With CGAAGGTA the figure was 0.0721 normalized occupancy; with AAAGCATC, 0.0796 normalized occupancy. In the case of GTTACTTA, the binding signal is 0.0751 normalized occupancy.

Turning to ATCACGTG, the binding signal stood at 0.363 normalized occupancy. With ACAACATG, the binding signal was determined as 0.0952 normalized occupancy. On to CGAATTCC, for which the binding signal is 0.0757 normalized occupancy. The result for CCATATCG reads 0.083 normalized occupancy; that for TCATGGCA, 0.0816 normalized occupancy. Regarding ATGCGCGA, the binding signal came out at 0.0781 normalized occupancy. With AACCATGT the figure was 0.0862 normalized occupancy; with AAGGCATT, 0.0725 normalized occupancy; with CAGCACAC, 0.0857 normalized occupancy. In the case of CACTTTGA, the binding signal was determined as 0.0776 normalized occupancy.

Turning to CCATGCCG, the binding signal worked out at 0.1 normalized occupancy. TTGAGAAA: the binding signal came out at 0.0807 normalized occupancy. GACGACGA: the binding signal was determined as 0.0747 normalized occupancy. In the case of TCATGTAA, the binding signal is 0.0936 normalized occupancy. GGTAACTA: the binding signal was found to be 0.077 normalized occupancy. For the sequence CTGAAAAC, the binding signal is 0.0806 normalized occupancy. Consider AGGCGTCG, for which the binding signal stood at 0.0733 normalized occupancy. GTATGGGA: the binding signal is 0.0804 normalized occupancy. For the sequence TGGGTCAA, the binding signal came to 0.0772 normalized occupancy.

For the sequence AGTATTAT, the binding signal came out at 0.0827 normalized occupancy. The result for ACGTGAAG reads 0.1 normalized occupancy; that for TCTCCAAA, 0.0803 normalized occupancy. As for CACATGAC, the binding signal was 0.129 normalized occupancy. As to ATTATTTG, the binding signal was 0.0793 normalized occupancy. As for CATGCGCA, the binding signal is 0.125 normalized occupancy. Consider ACCGTGAC, for which the binding signal turned out to be 0.0781 normalized occupancy. In the case of CACATTGC, the binding signal worked out at 0.0923 normalized occupancy. For AGAGCGTG, the binding signal stood at 0.0963 normalized occupancy. As to CACTGCTG, the binding signal came out at 0.0746 normalized occupancy.

Turning to AACACGCG, the binding signal worked out at 0.12 normalized occupancy. The result for ACACATAC reads 0.0823 normalized occupancy; that for ACAGCGTC, 0.0731 normalized occupancy; that for AACGCTAG, 0.0726 normalized occupancy. With ACGTGGCC the figure was 0.094 normalized occupancy; with CCCACACA, 0.0838 normalized occupancy. For CACATGGC, the binding signal was 0.199 normalized occupancy. The result for GGCTAGCA reads 0.0747 normalized occupancy; that for AGAGTGAC, 0.0747 normalized occupancy; that for CGATGTGC, 0.0807 normalized occupancy. Consider AATGAGTA, for which the binding signal came out at 0.077 normalized occupancy. As to ACCTAACC, the binding signal was 0.0792 normalized occupancy.
